VDR inhibitor = Inhibitors of the vitamin D receptor (VDR): qHTS | 400,000 tested, 0.93% active | Potency, µM, hits mostly inhibitors | Vitamin D3 receptor (Homo sapiens), P11473 | VDR-SRC2-3 peptide fluorescence polarization, 2 h
Target sequence (P11473 whole entry, looked up): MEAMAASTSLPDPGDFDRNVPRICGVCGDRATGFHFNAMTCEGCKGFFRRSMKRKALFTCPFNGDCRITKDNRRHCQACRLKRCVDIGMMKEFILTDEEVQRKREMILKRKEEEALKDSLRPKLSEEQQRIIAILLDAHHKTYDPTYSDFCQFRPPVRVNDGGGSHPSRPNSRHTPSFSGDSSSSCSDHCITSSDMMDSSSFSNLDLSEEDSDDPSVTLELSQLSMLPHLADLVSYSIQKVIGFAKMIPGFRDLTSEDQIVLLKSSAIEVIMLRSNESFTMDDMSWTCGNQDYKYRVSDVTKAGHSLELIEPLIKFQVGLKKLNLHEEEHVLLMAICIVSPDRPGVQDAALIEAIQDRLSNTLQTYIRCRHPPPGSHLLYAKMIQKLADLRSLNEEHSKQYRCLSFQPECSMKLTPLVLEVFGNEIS
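After 23 nl compound addition and a short centrifugation, plates sat for 2 hours at ambient temperature; polarization of fluorescence then indicated loss of VDR binding to peptide SRC2-3.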
Sfp inh = qHTS Assay for Inhibitors of Bacillus subtilis Sfp phosphopantetheinyl transferase (PPTase); Biochemical Sfp PPTase activity, qHTS; 310,000 tested, 3.5% active; Potency, µM, actives largely listed as inhibitors; 4'-phosphopantetheinyl transferase ffp (Bacillus subtilis), Q9F4F7;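 note: the enzyme is Sfp with the accession as filed and its product quenches rhodamine fluorescence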
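Fluorescence-quenching assay with 15 nM Sfp, 5 uM rhodamine-CoA and 12.5 uM BHQ-2-labelled ybbR peptide in pH 7.6 Hepes/MgCl2 buffer. Enzyme was pre-incubated with compound for 15 min at room temperature. Rate was taken from the 30-min fluorescence change (525/598 nm).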
G9a inh = qHTS Assay for Inhibitors of Histone Lysine Methyltransferase G9a | 350,000 tested, 8.8% active | Potency, µM (top dose mostly 102 µM), usual class: inhibitors | G9a H3K9 monomethylation, AlphaScreen, 2 h; note: nearly all actives have a fitted effect of over 75% in size
Target sequence (Q96KQ7 913-1193 limits assumed): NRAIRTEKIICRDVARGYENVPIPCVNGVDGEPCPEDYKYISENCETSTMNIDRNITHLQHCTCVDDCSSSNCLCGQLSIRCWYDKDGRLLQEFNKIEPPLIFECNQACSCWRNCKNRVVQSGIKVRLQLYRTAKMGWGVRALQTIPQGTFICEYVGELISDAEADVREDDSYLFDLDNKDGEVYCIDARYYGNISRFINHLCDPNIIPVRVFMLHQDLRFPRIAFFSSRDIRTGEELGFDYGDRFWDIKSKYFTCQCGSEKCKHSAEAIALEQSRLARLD
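Signal arises when biotinylated H3K9 peptide, once monomethylated, bridges streptavidin donor and antibody-captured acceptor beads. Enzyme at 20 nM was preincubated 15 min with test compounds; peptide 500 nM and SAM 20 uM then reacted for 2 h.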
GRP78 ERSR act = qHTS for Inducers of the Endoplasmic Reticulum Stress Response (ERSR) in Human Glioma: qHTS. Potency, µM, usual class: activators. 420,000 tested, 0.02% active. U87-MG GRP78 promoter luciferase reporter, 16 h; note: series mostly up to about 76 µM; nearly all actives have a fitted effect of over 35% in size
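Stably transfected U87-MG glioma cells carrying a GRP78-based luciferase sensor; 16 h compound incubation. Luminescence end-point read 10 min after Bright-Glo addition at room temperature.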
ALOX12 inh = Primary qHTS assay for inhibitors of human arachidonate 12S-lipoxygenase (ALOX12): Round 2 | Potency, µM (doses to about 108 µM), hits mostly inhibitors | purified 12hLO, xylenol orange hydroperoxide absorbance | 580,000 tested, 1.1% active | Polyunsaturated fatty acid lipoxygenase ALOX12 (Homo sapiens), P18054
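Purified human 12hLO (150 nM final) in 25 mM Hepes, 0.01% Triton X-100, pH 7.0 was preincubated 15 min at room temperature with compound. Then 40 uM arachidonic acid was added, 30 min. Hydroperoxide was read by Fe-XO absorbance ratio 573/405 nm.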
A number is an active result; i = inactive; ? = inconclusive; nt = no result shown; [ ] = remark or other dose. The entries come from a sample that favours hits as a whole. Calls come from the whole dose curve; as a rule, active = well fitted curve in the direction sought with a large enough effect; inconclusive = small, poorly fitted or top-dose-only effect, or another doubt; inactive = no such curve, though single readings can be large; an effect the other way counts as inactive or inconclusive.

SMILES	VDR inhibitor	Sfp inh	G9a inh	GRP78 ERSR act	ALOX12 inh
COc1cc(CN2CCN(Cc3ccc(C)cc3)CC2)cc(OC)c1	nt	nt	nt	nt	0.5µM
CCOC(=O)c1c(CN2CCOCC2)n(-c2ccccc2)c2cc(Br)c(O)c(CN(C)C)c12	i	i	?	i	i
COc1ccc(-c2nn(-c3ccccc3)cc2/C=N/O)cc1OC	i	i	i	i	i
COc1cccc(C(=O)N2CCC(N(C)C3CCOCC3)CC2)c1	nt	nt	nt	nt	i
Cn1c(-c2ccc(-c3ccccc3)cc2)c[nH]c1=S	i	i	14µM	i	40µM
O=C(O)CN1C(=O)/C(=C\c2cc(Br)ccc2OCc2ccc([N+](=O)[O-])cc2)SC1=S	35.5µM	?	20µM	i	8.91µM
COc1ccc(Cl)cc1S(=O)(=O)N1CCN(Cc2ccc3c(c2)OCO3)CC1	i	i	i[12.7 µM]	i	i
CCCS(=O)(=O)c1c(S(=O)(=O)CCC)c2ccc(C(N)=O)cn2c1C(=O)c1ccc(F)cc1	i	i	nt	i	i
CN(C)Cc1ccc(-c2cc(-c3ccncc3)c3cncn3c2)cc1	nt	nt	nt	nt	i
CC(C)c1ccc2cc(C(=O)NCc3ccco3)[nH]c2c1	nt	nt	nt	nt	i
Cc1ccccc1NC1(c2nnnn2-c2ccccc2)CCCCC1	nt	nt	nt	nt	i
COc1c(Cl)cc(Cl)cc1CNCCNCC(C)O (stereo not drawn)	i	i	35.5µM	i	i
Cc1ccc(/C=[N+](\[O-])c2ccc(N(C)C)cc2)c2nsnc12	?	i	8.9µM	i	?
O=C(NC1CCCc2c1[nH]c1ccccc21)c1ccncc1 (stereo not drawn)	nt	nt	nt	nt	i
CCN(CC)c1nc2ccccc2nc1C(=O)Nc1ccc(OC)c(OC)c1	nt	nt	nt	nt	i
CC1CC1C(=O)Nc1nc(-c2ccccn2)cs1 (stereo not drawn)	79µM	25µM	8.9µM	i	?
C/C(=N/NS(=O)(=O)c1ccc(C)cc1)c1ccc2c(c1)OCO2	i	i	i	i	i
NC(=O)COc1ccc(C2CC(=O)Nc3n[nH]c(Nc4ccccc4)c32)cc1 (stereo not drawn)	nt	nt	nt	nt	i
CCN1C(=O)S/C(=C/c2cn(C(C)C)c3ccccc23)C1=O	nt	nt	nt	nt	i
COc1ccc(CCNCc2ccc(OCc3ccccc3)cc2)cc1	i	i	i	i	i
CCCC(=O)Nc1ccc(OCC)c2ncccc12	nt	nt	nt	nt	i
CCc1cccc(N=c2c([N+](=O)[O-])nn(-c3ccc(Cl)cc3)n2O)c1	i	i	i[2.33 µM]	i	i
COCc1cc(C)nc2sc(C(=O)N3CCCCC3)c(N)c12	i	79µM	i	i	?
N#CCCN(C(=O)CN1CCCC1c1ccc2c(c1)OCCO2)c1ccccc1F (stereo not drawn)	nt	nt	nt	nt	i
Cc1c(C(=O)NC2CCS(=O)(=O)C2)oc2ccccc12 (stereo not drawn)	i	i	45µM	i	i
SMILES	VDR inhibitor	Sfp inh	G9a inh	GRP78 ERSR act	ALOX12 inh
S=c1[nH]nc(-c2ccccc2)o1	i	i	?	i	i
CCCCCCCCOC(=O)c1c(CSC(=N)N)n(C)c2cc(Br)c(OC(C)=O)cc12	i	40µM	nt	i	?
O=C1C=C(NCCc2cc(Br)c(O)c(Br)c2)C(=O)c2ncccc21	31.6µM	nt	nt	i	35.5µM
Cn1c(C(=O)Nc2ccccc2)cc2sccc21	i	i	1.6µM	i	i
Cc1ccc(NC(=O)COc2ncnc3ccc(Br)cc23)cc1C	nt	nt	nt	nt	i
CCCCNC(=O)c1cc2cc(OCC)ccc2n1C	nt	nt	nt	nt	i
Cc1ccc(Nc2n[nH]c(=S)s2)cc1C	nt	nt	nt	i	?
O=C(Nc1ccc(N2CCOCC2)cc1)Nc1ccc2nc(-c3ccco3)c(-c3ccco3)nc2c1	i	10µM	1.8µM	i	?
OC(C#CCN1CCC(c2ccccc2)C1)(c1ccccc1)C1CCCCC1 (stereo not drawn)	nt	nt	nt	nt	0.891µM
Cc1cc(CNC(=O)[C@H](C)[C@H]2C[C@]2(C)[C@H](NC(=O)OCc2ccccc2)c2ccccc2)nn1C	nt	i	nt	nt	nt
CCOC(=O)N1CCN(C(=O)CCCCn2c(=S)[nH]c3ccsc3c2=O)CC1	i	79µM	32µM	i	?
COc1ccc(CN2CCNC(=O)C2CC(=O)NCCCC2CCCC2)c(C)c1C (stereo not drawn)	?	i	?	i	i
Cc1csc(Sc2ccc(C(=O)OCC(=O)Nc3ccc(F)cc3[N+](=O)[O-])cc2[N+](=O)[O-])n1	i	i	35µM	i	i
Cc1ccc2nc(-c3sc4nc(C)ccc4c3N)[nH]c2c1	i	i	?	i	35.5µM
CN(C)c1ccc(S(=O)(=O)NCC(=O)OCC(=O)NC(=O)C2CCCCC2)cc1[N+](=O)[O-]	i	nt	i[12.7 µM]	i	i
COc1ccc(NC(=S)Nc2cccc3cnccc23)cc1	i	?	25.1µM	i	?
CCN(CC)S(=O)(=O)c1ccc(N2CCOCC2)c(NS(=O)(=O)c2cc(C(C)(C)C)ccc2C)c1	?	i	10µM	i	i
CCCCC(=O)/C=C/n1c(=S)oc2ccccc21	12.6µM	i	i	i	i
CCOc1cc(N2CCOCC2)c(OCC)cc1NC(=O)COC(=O)c1cc2ccccc2cc1O	i	i	i	i	?
Cc1ccc2nc(N(CCN(C)C)C(=O)c3ccc4ccccc4c3)sc2c1	i	?	39.8µM	i	nt
CCOc1cc(CNc2ccc(N3CCOCC3)cc2)cc(Br)c1OCC	i	i	25µM	i	32µM
Oc1ccc2ccccc2c1CNc1ccccc1	22µM	nt	nt	i	?
COc1cccc(C2=Cc3ccc(F)cc3C(CC(C)=O)N2c2ccc(-c3cncnc3)cc2)c1 (stereo not drawn)	nt	nt	nt	nt	31.6µM
Cc1cc(C(=O)OCC(=O)Nc2ccc(F)cc2[N+](=O)[O-])c2ccccc2n1	i	i	i	i	i
COc1ccc(-n2c(C)c(C)c3c2ncn2nc(-c4ccccn4)nc32)cc1	nt	nt	nt	nt	i
COc1ccc(OC)c(S(=O)(=O)N2CCN(C(=O)c3cc4c(s3)CCCCC4)CC2)c1	nt	nt	nt	nt	i
N#Cc1cccc(NC(=O)N2CC[C@@]3(CCCNC3)C2)c1	i	79µM	i[12.7 µM]	i	i
COc1ccc2c(c1)C(=O)[C@H](OC(=O)NCc1ccco1)[C@@H](c1ccc(OC)c(Br)c1)O2	56.2µM	i	nt	nt	nt

Screening results: PubChem, National Center for Advancing Translational Sciences (NCATS)
